The values below come from PubChem BioAssay (NCI).

Assay [1] can be described thus: NCI Yeast Anticancer Drug Screen. Data for the rad50 strain (AID 155).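 Further: 0% = growth of vehicle-only cultures of the same strain.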 The note with it: S. cerevisiae rad50 strain growth inhibition; at 50.0 µM; hits give high values. The method in brief: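 Yeast carrying a defined DNA repair defect were exposed to test compounds, and growth was compared with vehicle-treated controls to give percent inhibition.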
Assay [2] is described as follows: NCI Yeast Anticancer Drug Screen. Data for the mec2-1 strain (AID 157). The settings on record: S. cerevisiae mec2-1 strain, at 50.0 µM, hits give high values. Summed up:
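Strain: mec2-1 (DNA repair/cell cycle alteration). Compound exposure, then growth measured; inhibition expressed relative to vehicle.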

Assay [3] is described as follows: NCI Yeast Anticancer Drug Screen. Data for the sgs1 mgt1 strain (AID 161).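 Further: 0% = growth of cultures given vehicle only.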 The note with it: S. cerevisiae sgs1 mgt1 strain, at 50.0 µM, hits give high values. Summed up: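 Genetically altered yeast, compound exposure, growth inhibition relative to vehicle.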
Assay [4] is described as follows: NCI Yeast Anticancer Drug Screen. Data for the cln2 rad14 strain (AID 165).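 Further: 0% = growth equal to vehicle treated cultures.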 The note with it: S. cerevisiae cln2 rad14 strain, at 50.0 µM, hits give high values. Summed up: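 Compounds are applied to the cln2 rad14 yeast strain, and growth is then compared with that of vehicle-treated cultures to give inhibition.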
A short description of assay [5]: NCI Yeast Anticancer Drug Screen. Data for the bub3 strain (AID 167). The settings on record: S. cerevisiae bub3 mutant strain, at 50.0 µM, hits give high values. The method in brief:
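Compounds were applied to a genetically altered yeast strain carrying a cell-cycle control defect. Growth inhibition was scored against vehicle-treated controls.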

Assay [6] in a line: NCI Yeast Anticancer Drug Screen. Data for the mlh1 rad18 strain (AID 175). The note with it: S. cerevisiae mlh1 rad18 strain growth inhibition; at 50.0 µM; hits give high values. The method in brief: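 Read-out is yeast growth inhibition, calculated against vehicle-only controls. The compound was applied to a strain engineered with DNA damage repair alterations.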

Compounds without any hit were thinned out: in the full panel of roughly 79,000, 15% have a hit. Unmarked numbers belong to inactive results. Calls of active or inactive are those of the source. No stated cut-off is given here; in the data, active means growth inhibition above about 70%; inactive means the rest.

For the compound `CCNC(=O)COc1ccc(Br)cc1Br`, the growth inhibition in assay [1] is -3.7%; in assay [2], -5.2%; in assay [3], -3.8%; in assay [4], 11.2%; in assay [5], 8.4%; in assay [6], 15.2%.

As to `CN(C)c1cc(-c2ccccc2)oc(=O)c1Cl`, the growth inhibition in assay [1] is 11.6%; in assay [2], -19.8%; in assay [3], -24.2%; in assay [4], -22.2%; in assay [5] it was -16.2%; in assay [6], -9.15%.

Consider `CSC(=Nc1nnc(-c2ccc([N+](=O)[O-])cc2)s1)SC`, for which the growth inhibition in assay [1] was 8.35%; in assay [2], 1.2%; in assay [3] it was -23.6%; in assay [4], -11.6%; in assay [5], -5.5%; in assay [6] it was -47%.

Regarding `CSc1n[nH]c(SC)n1`, the growth inhibition in assay [1] is -4.3%; in assay [2], -15.2%; in assay [3] it was -4.15%; in assay [4], 4.65%; in assay [5] it was -11.2%; in assay [6] it was -5.9%.

For `O=C(O)c1ccc(C(=O)c2ccccc2)c(C(=O)O)c1`, the growth inhibition in assay [1] was -4.05%; in assay [2], -1.8%; in assay [3], -19.3%; in assay [4], -8.7%; in assay [5], -62.9%; in assay [6] it was -17.4%.

In the case of `O=C(O)C(O)c1cccc([N+](=O)[O-])c1` (configuration not stated), the growth inhibition in assay [1] was 11.1%; in assay [2] it was 11.7%; in assay [3], -8.8%; in assay [4] it was -7.05%; in assay [5], -32.2%; in assay [6], -12.9%.

`COC(=O)CCCc1ccccc1N`: the growth inhibition was -5.65% in assay [1]; -8.8% in assay [2]; -18.9% in assay [3]; -35.8% in assay [4]; 3.1% in assay [5]; -15.9% in assay [6].

On to `Cc1ccc2nc(CC(=O)c3ccccc3)c(CC(=O)c3ccccc3)nc2c1`, for which the growth inhibition is 0.7% in assay [1]; -17% in assay [2]; 2.25% in assay [3]; 24.1% in assay [4]; 0.15% in assay [5]; -2.9% in assay [6].

Consider `COC(=O)c1c2c(cc3c1CCC3)CCC2`, for which the growth inhibition is -21.1% in assay [1]; -3.15% in assay [2]; -31.8% in assay [3]; 14.8% in assay [4]; 32.9% in assay [5]; -20.2% in assay [6].

On to `Cc1cc2sc(C)[n+](CCCOS(=O)(=O)[O-])c2cc1C`, for which the growth inhibition in assay [1] was -22.6%; in assay [2], -23.9%; in assay [3] it was -40%; in assay [4] it was 36.3%; in assay [5], -0.95%; in assay [6] it was -35.9%.

In the case of `CCCCCC(=O)Nc1ccccc1`, the growth inhibition in assay [1] was 4.95%; in assay [2], -6.3%; in assay [3] it was 1.7%; in assay [4], -29.4%; in assay [5], -10.9%; in assay [6], -3.25%.

As to `CCOC(=O)C1(C(=O)OCC)C2C=CC(C2)C1C(=O)OC` (configuration not stated), the growth inhibition in assay [1] was -0.65%; in assay [2], -2.4%; in assay [3] it was 15.8%; in assay [4], -60.3%; in assay [5] it was 8.45%; in assay [6] it was 8.3%.

On to `CCSC(=S)S(=O)(=O)c1ccc(C)cc1`, for which the growth inhibition is 90.4% (active) in assay [1]; 93.1% (active) in assay [2]; 89.5% (active) in assay [3]; 90.5% (active) in assay [4]; 84.2% (active) in assay [5]; 92.3% (active) in assay [6].

In the case of `O=C(CCC(=O)Nc1ccccc1[N+](=O)[O-])CC(=O)c1ccc(Br)cc1`, the growth inhibition in assay [1] is 4.85%; in assay [2] it was 7.75%; in assay [3], -2.95%; in assay [4], 9.3%; in assay [5] it was -13.1%; in assay [6] it was 6.15%.

As for `CC1(C)CC[C@]2(C(=O)O)CC[C@]3(C)C(=CC[C@@H]4[C@@]5(C)CC[C@@H]6OC(C)(C)OC[C@@]6(C)[C@@H]5CC[C@]43C)[C@H]2C1`, the growth inhibition is 3.7% in assay [1]; 10.8% in assay [2]; -19.9% in assay [3]; -5.1% in assay [4]; -8.65% in assay [5]; -62.6% in assay [6].

On to `O=CNC1(c2ccccc2)CCCCC1`, for which the growth inhibition in assay [1] was 2%; in assay [2] it was -37%; in assay [3], -12.2%; in assay [4], 16.4%; in assay [5] it was 4.6%; in assay [6], 4.85%.

`O=C(SCc1ccccc1)N(c1ccccc1)c1ccccc1`: the growth inhibition is -0.55% in assay [1]; 11.9% in assay [2]; 0% in assay [3]; 22.4% in assay [4]; 12.4% in assay [5]; 5.3% in assay [6].

Consider `COC(=O)C1=C(O)c2cc(-c3ccccc3)c(-c3ccccc3)c(C#N)c2NC(=O)C1`, for which the growth inhibition was 32.5% in assay [1]; 23.9% in assay [2]; 12.9% in assay [3]; 11.1% in assay [4]; -4.25% in assay [5]; 30.4% in assay [6].

For `O=C(Cl)c1ccc2c(c1)C(=O)NC2=O`, the growth inhibition is -6.55% in assay [1]; -12.1% in assay [2]; -19.4% in assay [3]; 8.95% in assay [4]; -5.95% in assay [5]; -16.4% in assay [6].

For the compound `C[N+](C)(C)c1cc[c]([Sn]([c]2ccc([N+](C)(C)C)cc2)([c]2ccc([N+](C)(C)C)cc2)[c]2ccc([N+](C)(C)C)cc2)cc1`, the growth inhibition in assay [1] was 16.4%; in assay [2], -5.75%; in assay [3] it was 20.2%; in assay [4], 6.65%; in assay [5], -0.15%; in assay [6], 11.3%.

Regarding `COc1cc2ccc3c4cc(OC)c(OCc5ccccc5)cc4cnc3c2cc1OC`, the growth inhibition was 40.5% in assay [1]; 0.45% in assay [2]; 4.9% in assay [3]; 18.9% in assay [4]; 27.4% in assay [5]; 23% in assay [6].

As to `CCOc1ccccc1C=Nc1cc(C(C)C)c(O)cc1C`, the growth inhibition in assay [1] was -10.2%; in assay [2], -17.2%; in assay [3] it was 5.6%; in assay [4], -4.6%; in assay [5], 0.85%; in assay [6], -12.3%.

Take `O=C(O)CN=CC(O)C(O)C(O)C(O)CO` (configuration not stated): the growth inhibition in assay [1] was -9.8%; in assay [2], -3.8%; in assay [3], 3.9%; in assay [4] it was 4.4%; in assay [5] it was 9.15%; in assay [6], -2.45%.

Consider `Cc1ccc2cc(C)c(C)cc2c1`, for which the growth inhibition was 30.6% in assay [1]; -3.35% in assay [2]; -10.8% in assay [3]; 16.1% in assay [4]; -2.6% in assay [5]; 12.8% in assay [6].

For `COc1ccc(C(O)CC(O)(C(F)(F)F)C(F)(F)F)cc1` (configuration not stated), the growth inhibition in assay [1] was 52.7%; in assay [2] it was 27.6%; in assay [3], 35.3%; in assay [4], 20.3%; in assay [5] it was 46%; in assay [6], 80.8% (active).

In the case of `Cc1cc(C)c(CSc2cc(N)nc(N)c2N)c(C)c1`, the growth inhibition in assay [1] is 15.4%; in assay [2] it was 9.3%; in assay [3], 1.25%; in assay [4], 5.9%; in assay [5], 6.9%; in assay [6], 48.2%.

Regarding `Cc1cccc(C)c1NC(=O)Nc1ccc(C(=O)O)cc1`, the growth inhibition is -8.6% in assay [1]; 31.7% in assay [2]; 2.5% in assay [3]; -15.8% in assay [4]; 22.6% in assay [5]; 11.4% in assay [6].

Consider `Fc1ccc2nncc(/C=C/c3ccccn3)c2c1`, for which the growth inhibition in assay [1] was 41.8%; in assay [2], -3.55%; in assay [3], 4.2%; in assay [4], -16.9%; in assay [5], 24.2%; in assay [6], 19.4%.

Consider `O=C(O)C=C1CCCCC1`, for which the growth inhibition in assay [1] is 4.35%; in assay [2] it was -4.2%; in assay [3], 20%; in assay [4] it was 10.4%; in assay [5], 11.9%; in assay [6], -1.1%.

For `O=C(NNC1CCN(Cc2ccccc2)CC1)c1ccccc1`, the growth inhibition was 12.5% in assay [1]; -18% in assay [2]; 5.35% in assay [3]; 16.9% in assay [4]; 2.5% in assay [5]; 13.4% in assay [6].

In the case of `CC[C@@H]1CN(C)[C@H]2Cc3c([nH]c4ccccc34)C(=O)C[C@H]1C2C(=O)OC` (some centres not stated), the growth inhibition in assay [1] is 13.5%; in assay [2], -14.5%; in assay [3] it was -19.6%; in assay [4], -47.3%; in assay [5], -26.2%; in assay [6], 18.7%.

For `CC(C)NC(=O)Nc1ccccc1Cl`, the growth inhibition in assay [1] is -4.45%; in assay [2], -8.9%; in assay [3], 6.9%; in assay [4] it was -28.8%; in assay [5] it was -11.8%; in assay [6], -0.7%.

Regarding `c1ccc(N2CCN(c3ccccc3)C2)cc1`, the growth inhibition in assay [1] was -33.8%; in assay [2] it was -13.3%; in assay [3], -12.8%; in assay [4], 8.65%; in assay [5], 9.1%; in assay [6] it was 11.5%.

For the compound `O=C(O)CCc1ccccc1CC(=O)O`, the growth inhibition was 12.8% in assay [1]; -9.95% in assay [2]; -10.8% in assay [3]; -10.1% in assay [4]; -12.3% in assay [5]; 13.2% in assay [6].

Consider `CC(C)(Br)CS(=O)(=O)c1ccccc1`, for which the growth inhibition was 38.1% in assay [1]; 5.85% in assay [2]; 29.1% in assay [3]; -20.2% in assay [4]; 14.1% in assay [5]; 29.5% in assay [6].

On to `C=C(NC(C)=O)C(=O)O`, for which the growth inhibition was -4.65% in assay [1]; -7.4% in assay [2]; -11% in assay [3]; 4.5% in assay [4]; 10.9% in assay [5]; 4.15% in assay [6].

Turning to `Cn1c(=O)c2c(ncn2CCN2CCNCC2)n(C)c1=O`, the growth inhibition is 13.8% in assay [1]; -12.8% in assay [2]; 0.2% in assay [3]; -37.5% in assay [4]; 25.4% in assay [5]; 3.9% in assay [6].
